Screening data from PubChem BioAssay.
L929 necroptosis: L929 zVAD cell death inhibition; L929 zVAD necroptosis rescue, ATP luminescence, 24 h; with zVAD 60 µM; viability rescue, % at 10 µM; 0.38% of 220,000 active; AID 1377;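 active means activation, scaled between plate controls, above about 75%, limit read from the data; inactive means activation under that limit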;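 further: 0% = zVAD with DMSO and 100% = DMSO alone without zVAD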
WT yeast gro inh: growth inhibition of WT yeast, mitochondrial fusion screen. 2.1% of 190,000 active. inhibition, % at 10 µM. mitochondrial fusion phenotypic screen, WT strain; in the data active means inhibition above about 58%; tested in S. cerevisiae
PKD1 inh: blocks activity of human protein kinase D1 | Q15139 | PKD1 kinase fluorescence polarization assay | inhibition, % (test concentration not listed) | 0.056% of 200,000 active; in the data active means inhibition above about 50%
Target sequence (Q15139 whole entry, looked up): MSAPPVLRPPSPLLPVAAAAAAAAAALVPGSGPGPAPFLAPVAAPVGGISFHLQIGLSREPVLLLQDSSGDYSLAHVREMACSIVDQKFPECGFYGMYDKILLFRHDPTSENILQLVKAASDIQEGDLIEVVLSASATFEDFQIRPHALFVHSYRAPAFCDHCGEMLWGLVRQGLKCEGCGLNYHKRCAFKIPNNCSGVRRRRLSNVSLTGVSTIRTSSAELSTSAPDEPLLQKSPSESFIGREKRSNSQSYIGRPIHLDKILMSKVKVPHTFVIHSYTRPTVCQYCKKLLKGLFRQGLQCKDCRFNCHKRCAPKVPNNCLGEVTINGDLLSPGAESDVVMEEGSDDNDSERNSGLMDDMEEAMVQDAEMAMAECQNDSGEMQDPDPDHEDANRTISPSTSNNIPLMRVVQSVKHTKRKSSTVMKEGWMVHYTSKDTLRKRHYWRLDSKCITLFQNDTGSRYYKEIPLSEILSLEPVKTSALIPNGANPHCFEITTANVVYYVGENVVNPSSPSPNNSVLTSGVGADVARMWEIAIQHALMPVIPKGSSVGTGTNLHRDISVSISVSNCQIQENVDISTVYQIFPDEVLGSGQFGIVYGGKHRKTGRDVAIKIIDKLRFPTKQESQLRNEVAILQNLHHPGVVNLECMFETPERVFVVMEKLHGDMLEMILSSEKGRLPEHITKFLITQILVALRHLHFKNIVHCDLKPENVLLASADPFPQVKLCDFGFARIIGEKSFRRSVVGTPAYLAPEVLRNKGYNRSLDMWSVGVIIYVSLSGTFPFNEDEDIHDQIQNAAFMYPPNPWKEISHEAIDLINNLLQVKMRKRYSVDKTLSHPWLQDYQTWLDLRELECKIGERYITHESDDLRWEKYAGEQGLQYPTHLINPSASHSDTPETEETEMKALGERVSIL
Redox H2O2 prof: compounds producing H2O2 with reducing agent – biochemical, NIH compound library profiling, artefact control for MLSCN library redox annotation, primary screen; DTT-dependent redox cycling H2O2, phenol red/HRP absorbance; 100% = 100 µM peroxide control, 0% = buffer; activation, % at 10 µM; 0.03% of 200,000 active;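 active means activation of at least 50% relative to the plate's high and low controls in the primary single-dose screen; inactive means activation below 50%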;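 further: compound incubated with DTT at 0.8 mM final as the reducing agent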
TNF necrop inh: TNF-alpha cell death inhibition in Jurkat FADD-/- cells | Jurkat FADD-/- TNF necroptosis rescue, ATP luminescence, 24 h; 0 = TNF only, 100 = no-TNF cells | activation (protection from cell death), % at 10 µM | 0.068% of 220,000 active;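 active means activation, meaning protection from cell death, of at least 50% relative to plate controls; inactive means activation below 50%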;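 further: necroptosis triggered by 40 ng/mL TNF-alpha added together with compound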
PERK inhibitor: human PERK inhibition, primary cell-based screen; 0.17% of 220,000 active; CHO PERK-DD fusion, SEAP luminescence translation reporter; Q9NZJ5; inhibition, % at 5.6 µM;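 active means inhibition above the mean inhibition of all tested compounds plus 3 SD, set separately per screening campaign, cut at about 2.9% in these data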;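 further: PERK kinase domain activated by AP20187 dimerizer at 100 nM; 0% = DMSO with dimerizer and 100% = rapamycin at 8.4 µM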
An asterisk follows results filed as active; x = no result shown. A selection: hits, their analogues and other compounds. The true share with any hit is near 2.4%.

SMILES	L929 necroptosis	WT yeast gro inh	PKD1 inh	Redox H2O2 prof	TNF necrop inh	PERK inhibitor
CC1CC(C)CN(C(=O)CSc2nnc(-c3ccc(Cl)cc3)o2)C1 (stereo not drawn)	83*	13	3	-1	2	1
NC(=O)CSc1nnc(CSc2ncccn2)n1-c1ccccc1	0	5	5	1	0	3.0*
COc1ccc(N2CCN(C(=O)C3(C)CC3(Cl)Cl)CC2)cc1 (stereo not drawn)	3	-10	-5	0	3	1
O=C(CN1CCN(Cc2ccccc2Cl)C1=O)NCCCN1CCOCC1	0	x	x	x	2	0
Cc1ccc(C(C(=O)NC(C)(C)C)N(Cc2cccs2)C(=O)c2ccc3c(c2)OCCO3)cc1 (stereo not drawn)	0	72*	-3	0	1	2
Cc1nnc(SCC(=O)Nc2cc(-c3cc(C)c(C)cc3C)nn2-c2ccccc2)s1	1	63*	-5	0	2	-1
Cc1nn(CCc2nn[nH]n2)c2nc(-c3ccc(C4CCCCC4)cc3)cc(C(F)(F)F)c12	68	98*	-3	-1	1	0
Cc1ccc(S(=O)(=O)N2CCN(c3nccnc3C#N)CC2)cc1	0	x	x	x	1	0
O=C(CN1C(=O)CCC1=O)c1ccc(-c2ccccc2)cc1	1	-29	-5	0	2	1
Cc1cccc(N2CCN(C(=O)c3ccncc3)CC2)c1C	1	0	-3	2	-9	0
COc1ccc(NC(=O)c2csc(Cc3ccc(Cl)cc3)n2)cc1	1	59*	-5	-1	-1	0
Cc1ccc(/C=N/NC(=O)c2cccc(S(=O)(=O)N3CCOCC3)c2)o1	1	-7	-8	-2	-1	0
Cc1ccc2c(CC(=O)Nc3cccc(S(=O)(=O)N4CCOCC4)c3)coc2c1	0	14	2	0	1	0
Cc1ccc(N2C(=O)CC(Nc3ccc(Cl)c(S(=O)(=O)N(C)C)c3)C2=O)c(C)c1 (stereo not drawn)	4	3	3	7	0	1
C=CCSc1nc2c(c(C3CC=CCC3)c1C#N)CCC2 (stereo not drawn)	0	61*	-9	-4	-2	0
CN(CC(=O)Nc1ccccc1-c1ccccc1)Cc1ccccc1Cl	1	70*	0	0	-1	0
COc1ccc(Br)cc1/C=C/C(=O)c1ccc(NC(C)=O)cc1	88*	84*	-12	1	-7	-1
Cc1nc(S/C(=C/c2ccc(-c3cccc(Cl)c3)o2)C(=O)O)n[nH]1	0	71*	6	2	1	0
COC(=O)c1ccc(C(=O)N(CCN(C)C)c2nc3c(Cl)cccc3s2)cc1	1	-2	-3	-2	3	0
CC(C)(C)c1ccccc1OCCOCCN1CCCCCC1	0	68*	1	-1	3	0
O=S(=O)(NC1CCCCC1Nc1ccccc1)c1ccccc1 (stereo not drawn)	0	0	2	0	1	0
COc1cc(NC(=S)NCCC(c2ccccc2)c2ccccc2)cc(OC)c1	x	66*	3	0	-17	-1
CC1CCC(C(C)C)C(OCC(O)CNC(C)c2ccccc2)C1 (stereo not drawn)	0	67*	-10	1	5	-1
CC(NC(=O)Nc1ccc([N+](=O)[O-])cc1)C(c1ccccc1)N1CCOCC1 (stereo not drawn)	2	-5	-10	0	2	0
CCC(C(=O)OC)n1c(-c2ccccc2)nc2ccccc2c1=O (stereo not drawn)	0	60*	2	0	0	0
SMILES	L929 necroptosis	WT yeast gro inh	PKD1 inh	Redox H2O2 prof	TNF necrop inh	PERK inhibitor
Cc1c(Cl)cccc1NC(=S)NCC1COc2ccccc2O1 (stereo not drawn)	0	59*	-2	-2	-1	-1
Cc1cccc(C(=O)NNC(=O)c2ccccc2)c1	0	-8	-8	0	0	0
O=C(Nc1ncc(Cc2ccccc2Cl)s1)C1=NCCN1	0	73*	10	0	-1	0
CCCc1cc(-c2n[nH]c(=S)n2CC(C)C)cs1	0	62*	-11	0	0	0
COc1ccc(/C=C2\N=C(c3ccccc3)NNC2=O)cc1	0	x	x	x	0	2
O=C(O)C1Cc2[nH]cnc2C(c2ccccc2O)N1 (stereo not drawn)	2	-2	7	0	1	1
O=c1cc(N2CCCCC2)c(-c2ccccc2)nn1Cc1ccc(Cl)cc1	0	30	-5	-8	-7	1
C=CCOc1cccc(C2C(C(=O)c3ccco3)=C(O)C(=O)N2CCN(CC)CC)c1 (stereo not drawn)	0	9	-11	-3	1	1
Cc1ccn2c(Nc3ccccc3C)c(-c3ccccn3)nc2c1	5	72*	-1	-1	-4	0
CC(C)=CCN1CCN(Cc2cnc(-c3ccccc3)s2)CC1CCO (stereo not drawn)	1	6	3	1	4	1
c1ccc(CSc2ncnc3c2cnn3Cc2ccccc2)cc1	0	67*	-6	0	0	1
Cc1cccc(Nc2nc(-c3cccs3)cs2)n1	-1	72*	-1	0	-3	0
Clc1cc(Cl)cc(C2=NCCC(c3ccccc3)O2)c1 (stereo not drawn)	1	75*	-5	1	2	-1
CC1CC(C)(C)Nc2ccc(N=O)cc21 (stereo not drawn)	62	75*	-3	-1	-12	-1
COC(=O)CC1=C(C(=O)OC)[C@@H](c2ccccc2[N+](=O)[O-])C(C#N)=C(N)O1	0	x	x	x	-2	1
CCCC1(CCC)NC(=O)N(CC(=O)Nc2cccc(OC)c2)C1=O	0	64*	-9	0	-3	1
CCC(C)(C)c1ccc(OCCCC[n+]2ccccc2)c(C(C)(C)CC)c1	1	93*	-6	0	-13	1
Cc1ccc(C2(c3ccc(C)cc3)CC2C(=O)Nc2ccc([N+](=O)[O-])cc2O)cc1 (stereo not drawn)	1	88*	-2	-7	-22	1
Cc1noc(/C=C/c2cccs2)c1S(=O)(=O)N1CCC(C(=O)NCCCN2CCC(C)CC2)CC1	0	2	2	10	0	0
On1c(-c2ccc(Cl)cc2)nc2ccccc21	1	79*	-3	1	-2	1
c1ccc(-c2cc3c(ccc4nonc43)nn2)cc1	1	-6	6	3	0	0
C[N+]1(CC(O)COCC2COc3ccccc3O2)CCOCC1 (stereo not drawn)	1	-9	-9	-3	0	1
O=C(NNC(=O)c1ccc2nonc2c1)Nc1ccc(Cl)cc1	2	x	x	x	4	1
O=[N+]([O-])/C(=C\Nc1ccccc1Cl)S(=O)(=O)c1ccccc1	0	13	-8	-8	-3	0
